Consider 61 compounds from PubChem BioAssay AID449762 (Southern Research Specialized Biocontainment Screening …, 2010).

Structures are written as SMILES. About 1,900 (0.58%) of roughly 330,000 compounds were called active. Another 4% or so got no clear call; they are omitted. A selection follows. Measured potencies and affinities stand elsewhere. Unmarked numbers belong to inactive results. Rule as the data show it: inconclusive = inhibition above about 70% without an active follow-up result; inactive = below that.

The assay in a line: M. tuberculosis growth inhibition, HTS (AID 449762).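 Also: bacterial growth assessed after seven days of incubation.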 The settings on record: M. tuberculosis H37Rv growth inhibition, 7H9 media; at 25 µM; hits give high values.
`COc1ccc(N2C(=O)C3C4c5ccccc5C(C=Nc5ccc(C)cc5C)(c5ccccc54)C3C2=O)cc1` (stereo unspecified): the inhibition (commonly the relative decrease from the control value, in per cent) is 36.6%. Then `COc1ccc(N2C(=O)C3C(C2=O)C3(c2ccccc2)c2ccccc2)cc1` (stereo unspecified), with 1.86%; and `Cn1c(=O)c2c(nc3n2CC(O)CN3c2ccc(O)cc2)n(C)c1=O` (stereo unspecified), with -2.83%. Then `CCc1cccc2c(=O)c(C(=O)NCCN3CCOCC3)c[nH]c12`, with -3.32%; and `CCc1cccc2c(C(=S)N3CCOCC3)c[nH]c12`, with 3.01%.

Consider `CCc1cccc2c(C(=O)COC(=O)c3ccc(O)cc3)c[nH]c12`, for which the inhibition is -5.92%. Next, `CCc1cccc2c(C(=O)COC(=O)c3ccccc3)c[nH]c12`: 0.69%; `O=C(NCc1ccccc1)c1cccc(Br)n1`: 2.81%. Then `CC(C)n1cc(CNC(=O)C2CCC(=O)N(Cc3ccccc3F)C2)cn1` (stereo unspecified), with 5.12%. Next, `O=C(OCc1ccc([N+](=O)[O-])cc1)C1CC(=O)N(Cc2ccccc2)C1` (stereo unspecified): 6.8%; `COCCN(C(=O)c1cccc(N2C(=O)CCC2=O)c1)c1nc(-c2ccc([N+](=O)[O-])cc2)cs1`: 31.4%.

Consider `Cc1cc(C)n(CCC(=O)N=Nc2c(O)[nH]c3ccccc23)n1`, for which the inhibition is 3.85%. As to `CCC1CCCCN1CCCNC(=O)CSc1nc2nc(C)c(Cc3ccccc3Cl)c(C)n2n1` (stereo unspecified), the inhibition was 4.72%. For `Cc1ccc(N2CCN(/N=C/C(Cl)=C/c3ccccc3)CC2)cc1`, the inhibition is 4.03%. Next, `COc1ccccc1N1CCN(/N=C\c2ccccc2)CC1`: 4.03%. `Cc1c(C(=O)Nc2ccc3c4c(cccc24)CC3)cccc1[N+](=O)[O-]`: the inhibition was 27.6%. As to `O=C(Nc1ccc2c3c(cccc13)CC2)c1cccc([N+](=O)[O-])c1`, the inhibition is -7.19%. Next, `COc1ccc(-c2cc(C)no2)cc1S(=O)(=O)N1CCN(C(=O)c2ccco2)CC1`: -7.17%; `COc1ccc(CCN=C(N)C(C)c2ccccc2)cc1OC` (stereo unspecified): -10.7%. Next, `CC(C)Cc1ccc(C(C)C(=N)N)cc1` (stereo unspecified): 6.85%; `CCOC(=O)c1c(-c2ccc(OC)cc2)csc1NC(=O)CSc1ccccc1`: 3.36%; `CCOC(=O)c1c(-c2ccc(Cl)cc2)csc1NC(=O)CNCc1ccco1`: 3.78%. Next, `COC(=O)c1c(NC(C)=O)sc(C(=O)N2CCOCC2)c1C`: 2.88%.

On to `COC(=O)c1c(NC(=O)C(C)C)sc(C(=O)N2CCOCC2)c1C`, for which the inhibition is -8.29%. Consider `S=C(NCc1ccncc1)Nc1cc(Cl)cc(Cl)c1`, for which the inhibition is 69.9%. Next, `O=C(CCc1nnc(CCCc2ccccc2)o1)NCCc1ccccc1`: 3.96%; `COC(c1ccccc1)c1nnc(CCC(=O)N(C)CCCC2CCCC2)o1` (stereo unspecified): 3.33%. On to `CN(C(=O)CCc1nnc(-c2ccc(-c3ccccc3)cc2)o1)C1CCOCC1`, for which the inhibition is -8.56%.

Take `O=C(CCc1nnc(CCCCc2ccccc2)o1)NCCC1CCCCO1` (stereo unspecified): the inhibition was -2.58%.

Regarding `COc1ccc(C2=CSC3=NCCN23)cc1`, the inhibition is 4.38%. Then `CCC(=NCc1cccnc1)c1c(O)n(Cc2ccccc2)c(=O)[nH]c1=O`, with -0.2%; and `COc1ccc(NC(=O)Cn2c(=O)n(-c3ccccc3)c(=O)c3oc4ccccc4c32)c(OC)c1`, with -0.2%; and `CC1(C)CC(=O)CC(=Nc2ccc(C(=O)O)cc2)C1`, with 2.32%. Then `COc1ccc(OC)c(C(c2nnnn2Cc2ccccc2)N2CCN(C)CC2)c1` (stereo unspecified), with 5.62%; and `Cc1ccc(CN2CCN(/N=C\c3cccc([N+](=O)[O-])c3)CC2)cc1`, with 55.9%; and `O=[N+]([O-])c1cc(/C=N/N2CCCCC2)ccc1Cl`, with 1.34%. Regarding `Nc1c2c(nc3ccn(-c4ccccc4)c(=O)c13)CCCCC2`, the inhibition is 3.82%. Next, `Nc1c2c(nc3ccccc13)CCC2`: -1.89%; `CCNC(=O)c1nc[nH]c1C(=O)NCC`: -0.32%. Then `COc1ccc2c(c1OC)C(=O)N1c3ccccc3COC21` (stereo unspecified), with -4.65%; and `CC1CC(C)CN(C(=O)c2cc3c(=O)n4ccccc4nc3s2)C1` (stereo unspecified), with 9.39%; and `COc1cccc(CNS(=O)(=O)c2cccc(S(=O)(=O)N3CCOCC3)c2)c1`, with 5.34%. Next, `COc1ccccc1C1CC(c2ccc(Cl)cc2Cl)Nc2nc(N)nn21` (stereo unspecified): -6.06%; `O=C(COc1ccccc1)NNC(=O)c1cc2ccccc2oc1=O`: -4.55%. On to `O=C(COc1ccc(F)cc1)NNC(=O)c1cc2ccccc2oc1=O`, for which the inhibition is -1.43%. Next, `CCOc1cc(N2CCOCC2)c(OCC)cc1NC(=O)c1ccc(OC)c(S(=O)(=O)N2CCOCC2)c1`: -2.5%; `Cc1c(NS(=O)(=O)c2cccc(C(=O)NCc3ccc(Cl)cc3)c2)c(=O)n(-c2ccccc2)n1C`: -7.86%. Turning to `CCOC(=O)c1csc(N)n1`, the inhibition is -3.93%. Then `CCOC(=O)c1csc(-c2ccc(OC)c(OC)c2)n1`, with 6.33%; and `O=C(Nc1cccc(Cl)c1)NC1CC2CCC(C1)N2Cc1cccs1` (stereo unspecified), with -7%; and `CCOc1ccc(-n2c(-c3ccccc3)c[n+]3c2CCCCC3)cc1`, with -7.91%. Next, `CCOc1ccc(-c2c[n+]3c(n2-c2ccccc2)CCCCC3)cc1`: -9.73%; `Cc1nc(NC(=O)COC(=O)C2CC2C)c(Cl)cc1Cl` (stereo unspecified): -3.52%.

On to `Cc1ccccc1Nc1nc(N)nc(COC(=O)c2ccco2)n1`, for which the inhibition is 10.5%. As to `Cc1ccccc1Nc1nc(N)nc(COC(=O)c2ccccc2)n1`, the inhibition was -4.25%. Consider `CC1CN(c2ccc([N+](=O)[O-])c(NCCOc3ccccc3)c2)CCN1` (stereo unspecified), for which the inhibition was 22.7%. Then `CC1CN(c2ccc([N+](=O)[O-])c(NCCOc3ccccc3)c2)CC(C)N1` (stereo unspecified), with 18.3%; and `Cc1csc2nc(O)c(C(=O)NCCC3=CCCCC3)c(=O)n12`, with 49.8%. Then `Cc1csc2nc(O)c(C(=O)NCc3ccc4c(c3)OCO4)c(=O)n12`, with 28.7%.

Consider `O=C(NCc1ccc2c(c1)OCO2)c1c(F)c(F)c(F)c(F)c1F`, for which the inhibition was 4.75%. Next, `O=C(NCCC1=CCCCC1)c1c(O)nc2ccccn2c1=O`: -7.18%.
